# The campaign covered roughly 190,000 compounds. About 930 (0.49%) were called active. The list shows a part of the results. Potency and affinity values are given separately. Unmarked numbers belong to inactive results.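 Rule for the calls: active = z-score of insulin promoter reporter brightness in nuclei below -3 at 5 µM, with at least 500 cells counted; inconclusive = wells with under 500 cells, flagged as toxic or sparse; inactive = the rest.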
# Test: decrease of insulin promoter-GFP reporter – imaging, high-content screening, mouse beta cells (AID 1628)
# Details: MIN6 insulin promoter GFP reporter, at 5 µM, stronger effect = lower value
row,SMILES,z-score
1,COc1ccc(OCC(=O)N2CCN(C3CCC(c4ccccc4)CC3)CC2)cc1 (stereo unspecified),-4.73 (active)
2,NC(=O)OCCSc1nnc(-c2cccc(C(N)=S)c2)o1,1.36
3,CC(C)(C)c1nc(NCc2ccc3c(c2)OCO3)c2nnn(Cc3ccccc3Cl)c2n1,2.04
4,CC(Cc1ccccc1)NC(=O)CN1CCCC1=O (stereo unspecified),-3.46 (active)
5,Cc1cc2c(C(F)(F)F)cc(=O)oc2c2c1NCCC2,5.21
6,CN1C2CCC1CC(=NO)C2,0.21
7,COc1ccc(Cl)cc1NC1=NCC(C)S1 (stereo unspecified),-4.13 (active)
8,CC(C)[C@H]1C(=O)O[C@H](C(C)C)C(=O)N(C)[C@@H](C(C)C)C(=O)O[C@H](C(C)C)C(=O)N(C)[C@@H](C(C)C)C(=O)O[C@H](C(C)C)C(=O)N1C,-4.32 (active)
9,CCN(CC)c1ccc(/C=N/c2sc3c(c2C#N)C2CCN3CC2)c(O)c1,16.8
10,CN1CCN(c2nc(Cl)ncc2F)CC1,4.91
11,CC1=NCCc2c1[nH]c1ccccc21,-0.55
12,CC(C)N1CCN(Cc2cccc([N+](=O)[O-])c2)CC1,2.53
13,O=C(O)c1cccc2nc3ccccc3nc12,-0.32
14,O=C1Nc2ccc(Br)cc2C(c2ccccc2Cl)=NC1O (stereo unspecified),-0.25
15,COc1ccc(-c2cc(-c3ccccc3)[n+](C)c(-c3ccccc3)c2)cc1,-4.19 (active)
16,N#Cc1ccccc1Cn1cc(C(=O)c2ccco2)c2ccccc21,-6.56 (active)
17,Oc1c(Cl)cc(Cl)cc1CN1CCN(Cc2ccccc2)CC1,2.17
18,CN1C(=O)C(=Cc2ccc(N3CCCCC3)o2)C(=O)N(C)C1=S,4.86
19,CCC(=O)c1ccc(OC)c(OC)c1,-0.74
20,O=c1cc(C(F)(F)F)c2cc3c4c(c2o1)CCCN4CCC3,17.3
21,O=C1NC(=O)N(c2ccc3c(c2)OCO3)C(=O)/C1=C/c1cccs1,1.66
22,CCCCCn1c(=O)c(C(=O)Nc2nc3ccccc3[nH]2)c(O)c2ccccc21,-3.26 (active)
23,CNCCc1c[nH]c2ccccc12,-0.16
24,Nc1cc2nc3ccccc3nc2cc1N,3.68
25,CCCCCCn1c(=O)c(C(=O)Nc2ccncc2)c(O)c2ccccc21,-5.74 (active)
26,CC(=O)OC(C)(C)/C=C/C(=O)[C@](C)(O)[C@H]1[C@H](O)C[C@@]2(C)[C@@H]3CC=C4[C@H](C[C@H](O)C(=O)C4(C)C)[C@]3(C)C(=O)C[C@]12C,-4.32 (active)

row,SMILES,z-score
1,CN1CC=C2C(C#N)=C(N)C(C#N)(C#N)C(c3ccncc3)C2C1 (stereo unspecified),8.74
2,Cc1cc(C=C2C(=O)NC(=O)NC2=O)c(C)n1-c1ccncc1,2.32
3,O=C(/C=C/c1ccccc1)NCCc1cnc[nH]1,-0.29
4,c1ccc2c(NC3=NCCS3)cccc2c1,-5.01 (active)
5,CCc1ccccc1N1C(=O)/C(=C/c2ccc(N3CCN(C)CC3)o2)C(=O)NC1=S,3.37
6,CCCCn1c(O)c(C(=O)/C=C/c2c[nH]c3ccccc23)c(=O)[nH]c1=O,12.4
7,CCCCc1ccc2[nH]cc(CCN)c2c1,3.13
8,O=c1[nH]c(=O)n(-c2ccc(F)cc2)c(O)c1C=Nc1ccccc1N1CCCC1,4.37
9,CN1/C(=C\C=C2C(=O)NC(=S)NC2=O)C(C)(C)c2ccccc21,14.4
10,CN1CCN(c2ccc(/C=C3\C(=O)NC(=S)N(c4cccc(Br)c4)C3=O)o2)CC1,3.97
11,CCCCCCn1c(O)c(C=Nc2ccccc2N2CCOCC2)c(=O)[nH]c1=S,3.25
12,O=[N+]([O-])c1ccc(NCc2ccccc2)c2nonc12,13.4
13,O=C(/C=C/c1c[nH]c2ccccc12)c1c(O)n(CCc2ccccc2)c(=O)[nH]c1=O,16
14,COc1ccc(CC(=O)N2CCN(C)CC2)cc1,3.53
15,c1ccc2c(N3CCNCC3)nsc2c1,3.06
16,CCCCCCn1c(O)c(C=NC2CCCCC2N)c(=O)[nH]c1=O (stereo unspecified),-0.8
17,COc1ccccc1CN1CCN(C(=O)COc2ccccc2)CC1,-4.58 (active)
18,C=CCN1C(=O)/C(=C/c2ccc(N3CCOCC3)o2)C(=O)NC1=S,3.53
19,CC1CCCC(C2(O)C(=O)Nc3ccccc32)C1=O (stereo unspecified),5.61
20,CCCCCn1c(=O)c(C(=O)Nc2cnccn2)c(O)c2ccccc21,-5.71 (active)
21,Cc1cc([N+](=O)[O-])c2ccccc2[n+]1[O-],-6.12 (active)
22,CCC(=NCCc1c[nH]c2ccccc12)c1c(O)n(C)c(=O)n(C)c1=O,-5.98 (active)
23,Cn1c(=O)c2c(ncn2CCCl)n(C)c1=O,0.35
24,CCn1nc(/C=C/c2ccccc2)nc2c(=O)n(C)c(=O)nc1-2,-4.69 (active)
25,Cc1ccc(Cn2nnnc2CN2CCC(n3nnc4cc(C(F)(F)F)ccc43)CC2)cc1,-3.36 (active)

# — PubChem BioAssay AID1628 (Sanford-Burnham Center for Chemical Genomics, 2009)
